Several values for one entry are separate records, joined by “and”; a condition that tells them apart may be missing. Identical values can stand only once. In all, about 5,500 compounds went through this assay and about 2,000 (36%) were called active. About 18% were inconclusive and are not listed. No stated cut-off is given here; in the data, active means normalized growth mostly below about 0.91 (no sharp cut-off); inconclusive means no clear call, values can overlap the other calls; inactive means mostly above about 0.92. This is one part of the list.
Experiment: chemical genetic growth profiling, strain panel (AID 1159580);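 further: tested at 20 µM; growth read once vehicle control cultures reached saturation at 30 °C; 1 = growth at the plate median or of vehicle wells; lower values mean less growth of the strain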
Settings: S. cerevisiae deletion strains, growth OD

Measured: normalized growth

CC1CC[C@]2(NC1)O[C@H]1CC3C4CC[C@H]5C[C@@H](O)CC[C@]5(C)C4CC[C@]3(C)[C@H]1[C@@H]2C (stereo partly specified)
inactive: locus YOL012C, strain htz1 0.203
active: locus YAL021C, strain ccr4, hits give low values 0.173 | locus YAL026C, strain drs2, hits give low values 0.0682 | locus YAL030W, strain snc1, hits give low values 0.0859 | locus YBL061C, strain skt5, hits give low values 0.109 | locus YBR009C, strain hhf1, hits give low values 0.0771 | locus YBR021W, strain FUR4, hits give low values 0.272 | locus YBR023C, strain chs3, hits give low values 0.102 | locus YBR171W, strain sec66, hits give low values 0.159 | locus YBR229C, strain ROT2, hits give low values 0.107 | locus YBR231C, strain swc5, hits give low values 0.167 | locus YBR279W, strain paf1, hits give low values 0.143 | locus YCL011C, strain gbp2, hits give low values 0.0814 | locus YCL016C, strain dcc1, hits give low values 0.103 | locus YCL029C, strain bik1, hits give low values 0.0809 | locus YCL061C, strain MRC1, hits give low values 0.103 | locus YCL069W, strain vba3, hits give low values 0.0775 | locus YCR088W, strain abp1, hits give low values 0.111 | locus YDL005C, strain med2, hits give low values 0.104 | locus YDL035C, strain GPR1, hits give low values 0.0845 | locus YDL040C, strain nat1, hits give low values 0.164 | locus YDL074C, strain BRE1, hits give low values 0.148 | locus YDL101C, strain DUN1, hits give low values 0.0938 | locus YDL185W, strain tfp1, hits give low values 0.0599 | locus YDL192W, strain arf1, hits give low values 0.0839 | locus YDR001C, strain nth1, hits give low values 0.108 | locus YDR069C, strain doa4, hits give low values 0.386 | locus YDR101C, strain arx1, hits give low values 0.104 | locus YDR137W, strain rgp1, hits give low values 0.534 | locus YDR159W, strain sac3, hits give low values 0.11 | locus YDR162C, strain NBP2, hits give low values 0.0587 | locus YDR195W, strain ref2 0.225 | locus YDR297W, strain sur2, hits give low values 0.102 | locus YDR318W, strain mcm21, hits give low values 0.0797 | locus YDR334W, strain swr1, hits give low values 0.0978 | locus YDR335W, strain msn5, hits give low values 0.101 | locus YDR388W, hits give low values 0.0652 | locus YDR392W, strain spt3, hits give low values 0.0848 | locus YDR502C, strain sam2, hits give low values 0.0839 | locus YEL003W, strain gim4, hits give low values 0.0733 | locus YEL037C, strain rad23, hits give low values 0.197 | locus YEL061C, strain CIN8 (second series), hits give low values 0.0698 | locus YER015W, strain faa2, hits give low values 0.118 | locus YER016W, strain bim1, hits give low values 0.102 | locus YER110C, hits give low values 0.135 | locus YER111C, strain swi4, hits give low values 0.0988 | locus YER155C, strain BEM2 (second series), hits give low values 0.113 | locus YER155C, strain BEM2, hits give low values 0.0788 | locus YER167W, strain BCK2, hits give low values 0.0623 | locus YFR010W, strain ubp6, hits give low values 0.375 | locus YGL078C, strain dbp3, hits give low values 0.124 | locus YGL086W, strain mad1, hits give low values 0.073 | locus YGL167C, strain pmr1, hits give low values 0.319 | locus YGL173C, strain kem1, hits give low values 0.442 | locus YGL227W, strain vid30, hits give low values 0.0819 | locus YGL240W, strain doc1, hits give low values 0.257 | locus YGL248W, strain PDE1, hits give low values 0.0587 | locus YGL253W, strain hxk2, hits give low values 0.0659 | locus YGR135W, strain pre9, hits give low values 0.0764 | locus YGR229C, strain SMI1, hits give low values 0.0768 | locus YGR252W, strain gcn5, hits give low values 0.211 | locus YHR013C, strain ard1, hits give low values 0.136 | locus YHR027C, strain rpn1, hits give low values 0.324 | locus YHR030C, strain SLT2, hits give low values 0.142 | locus YHR079C, strain IRE1 (second series), hits give low values 0.0949 | locus YHR079C, strain IRE1, hits give low values 0.54 | locus YHR094C, strain hxt1, hits give low values 0.0761 | locus YHR129C, strain ARP1, hits give low values 0.0658 | locus YHR142W, strain chs7, hits give low values 0.0852 | locus YHR200W, strain rpn10, hits give low values 0.103 | locus YIL066C, strain RNR3, hits give low values 0.0618 | locus YIL073C, strain SPO22, hits give low values 0.125 | locus YIL125W, strain kgd1, hits give low values 0.102 | locus YIR030C, strain dcg1, hits give low values 0.0851 | locus YJL092W, strain hpr5, hits give low values 0.0924 | locus YJL095W, strain BCK1 (second series), hits give low values 0.0627 | locus YJL095W, strain BCK1, hits give low values 0.0635 and 0.17 | locus YJL115W, strain asf1, hits give low values 0.113 | locus YJL129C, strain trk1, hits give low values 0.102 | locus YJL134W, strain LCB3, hits give low values 0.0651 | locus YJL154C, strain vps35, hits give low values 0.156 | locus YJL164C, strain tpk1, hits give low values 0.0795 | locus YJL166W, strain qcr8, hits give low values 0.0744 | locus YJL168C, strain set2, hits give low values 0.0986 | locus YJL187C, strain SWE1 (second series), hits give low values 0.0801 | locus YJR043C, strain POL32, hits give low values 0.0984 | locus YJR066W, strain TOR1, hits give low values 0.471 | locus YKL009W, strain mrt4, hits give low values 0.252 | locus YKL068W, hits give low values 0.135 | locus YKL085W, strain MDH1 (second series), hits give low values 0.0926 | locus YKL085W, strain MDH1, hits give low values 0.0926 | locus YKL160W, strain elf1, hits give low values 0.0907 | locus YKR001C, strain vps1, hits give low values 0.0755 | locus YKR026C, strain gcn3, hits give low values 0.223 | locus YKR091W, strain srl3, hits give low values 0.12 | locus YLL001W, strain dnm1, hits give low values 0.109 | locus YLL026W, hits give low values 0.0788 | locus YLL041C, strain sdh2, hits give low values 0.0915 | locus YLR027C, strain aat2, hits give low values 0.0814 | locus YLR039C, strain RIC1, hits give low values 0.229 | locus YLR058C, strain SHM2, hits give low values 0.0708 | locus YLR102C, strain apc9, hits give low values 0.0841 | locus YLR113W, strain HOG1, hits give low values 0.557 | locus YLR221C, strain rsa3, hits give low values 0.077 | locus YLR258W, strain gsy2, hits give low values 0.0908 | locus YLR262C, strain YPT6 (second series), hits give low values 0.323 | locus YLR268W, strain sec22, hits give low values 0.0945 | locus YLR320W, strain mms22, hits give low values 0.0887 | locus YLR330W, strain CHS5, hits give low values 0.0602 | locus YLR342W, strain FKS1 (second series), hits give low values 0.0855 | locus YLR342W, strain FKS1, hits give low values 0.0932 | locus YLR357W, strain rsc2, hits give low values 0.383 | locus YLR370C, strain arc18, hits give low values 0.0901 | locus YLR371W, strain rom2, hits give low values 0.0788 | locus YLR384C, strain iki3, hits give low values 0.213 | locus YLR418C, strain cdc73, hits give low values 0.141 | locus YML016C, strain PPZ1, hits give low values 0.0661 | locus YML032C, strain rad52, hits give low values 0.105 | locus YML120C, strain ndi1, hits give low values 0.0802 | locus YML124C, strain tub3, hits give low values 0.0853 | locus YMR058W, strain fet3, hits give low values 0.113 | locus YMR078C, strain ctf18, hits give low values 0.0791 | locus YMR125W, strain sto1, hits give low values 0.102 | locus YMR129W, hits give low values 0.0908 | locus YMR205C, strain PFK2, hits give low values 0.124 | locus YMR223W, strain ubp8, hits give low values 0.0843 | locus YMR231W, strain pep5, hits give low values 0.106 | locus YMR263W, strain SAP30, hits give low values 0.0847 | locus YMR307W, strain GAS1, hits give low values 0.145 | locus YNL067W, strain RPL9B, hits give low values 0.0797 | locus YNL071W, strain lat1, hits give low values 0.0674 | locus YNL183C, strain NPR1, hits give low values 0.561 | locus YNL209W, strain ssb2, hits give low values 0.383 | locus YNL233W, strain BNI4, hits give low values 0.0735 | locus YNL248C, strain rpa49, hits give low values 0.101 | locus YNL250W, strain rad50, hits give low values 0.104 | locus YNL271C, strain bni1, hits give low values 0.103 | locus YNL298W, strain CLA4, hits give low values 0.081 | locus YNL307C, strain MCK1, hits give low values 0.0717 | locus YNL322C, strain KRE1 (second series), hits give low values 0.131 | locus YNL322C, strain KRE1, hits give low values 0.0664 | locus YNR049C, strain mso1, hits give low values 0.0984 | locus YNR052C, strain pop2, hits give low values 0.103 | locus YOL006C, strain TOP1, hits give low values 0.15 | locus YOL147C, strain pex11, hits give low values 0.0685 | locus YOR001W, strain rrp6, hits give low values 0.105 | locus YOR061W, strain CKA2, hits give low values 0.117 | locus YOR069W, strain VPS5, hits give low values 0.0792 | locus YOR070C, strain gyp1, hits give low values 0.0794 | locus YOR080W, strain dia2, hits give low values 0.111 | locus YOR083W, strain WHI5, hits give low values 0.198 | locus YOR106W, strain vam3, hits give low values 0.143 | locus YOR136W, strain idh2, hits give low values 0.0918 | locus YOR144C, strain elg1, hits give low values 0.0753 | locus YOR184W, strain ser1, hits give low values 0.0768 | locus YOR231W, strain MKK1, hits give low values 0.573 | locus YOR265W, strain rbl2, hits give low values 0.106 | locus YOR270C, strain vph1, hits give low values 0.111 | locus YOR290C, strain snf2, hits give low values 0.108 | locus YOR316C, strain cot1, hits give low values 0.0772 | locus YPL051W, strain arl3, hits give low values 0.182 | locus YPL078C, strain atp4, hits give low values 0.0844 | locus YPL106C, strain sse1, hits give low values 0.175 | locus YPL240C, strain hsp82, hits give low values 0.084 | locus YPL241C, strain CIN2, hits give low values 0.0689 | locus YPL256C, strain CLN2, hits give low values 0.604 | locus YPR119W, strain clb2, hits give low values 0.0896 | locus YPR141C, strain kar3, hits give low values 0.176 | locus YPR163C, strain tif3, hits give low values 0.0892 | locus YPR167C, strain met16, hits give low values 0.0808 | strain wtn01, hits give low values 0.0731

— PubChem BioAssay AID1159580 (chemical genetic matrix, 2015)
